# ± gives the standard deviation.
# System: MILI (PIWIL2) piRISC loaded with L1MC piRNA (26 nt)
# Test: pre-steady-state target cleavage rate (min^-1); guide: L1MC piRNA 5'p-UAACUAAAUACUAUGCAAGCUGUAGG; MIWI and MILI are mouse PIWI proteins and EfPiwi is from a freshwater sponge; tags in brackets are library labels; higher = faster piRNA-guided slicing of the target
# Summary of the method: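 A burst-and-steady-state fit was used to obtain the pre-steady-state cleavage rate. The input data were sequencing reads of uncleaved targets, normalised to depth and to weakly complementary targets, from a […] transcribed, DNA-blocked target RNA library mixed with 1 nM active affinity-purified piRISC holding one synthetic guide, with or without 500 nM GTSF1 partner protein, in HEPES–potassium acetate buffer at 33 °C for 0–8 or 0–960 min. Three trials were pooled and k3 was capped at 0.0001 min^-1.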
# [1] = auxiliary factor: 500 nM mouse GTSF1
# [2] = auxiliary factor: none (no GTSF1)
# 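Also: 1 nM active piRISC with 0.1 nM target library at 33 °C single turnover.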
Sequence,pre-steady-state target cleavage rate [1],pre-steady-state target cleavage rate [2]
UCCUGGUACAGCUUCCUUAGUAUUUAGUUA,0.288 ± 0.052,0.00854 ± 0.0031
UCCUGGAUGUGCUUGCAAAGUAUUUACUUA,0.0114 ± 0.0052,0.00362 ± 0.0028
UCCUGGAUGUGCUUGCUUAGUAAUUAGUUA,0.0601 ± 0.0087,0.00576 ± 0.0023
UCCUGGAACACGAUGCAUAGUAUUUAGUAA,0.0953 ± 0.013,0.00313 ± 0.0029
UCCUGCUACAGGAUGCAUAGUAUUUAGUUA,0.271 ± 0.0083,0.00941 ± 0.0024
UCCUGCUACAGCUUGCAUAGUAUUUAAGUUA,0.365 ± 0.043,0.00882 ± 0.0027
UCCUGGAUGUGGUUGCUUAGUAUUUAGUUA,0.107 ± 0.02,0.0132 ± 0.0037
UCCUGGAUCAGCUAGCAUAGUAUUUAGAUA,0.0957 ± 0.019,0.00275 ± 0.0026
UCCUGGAUGUCGUUGCAGAGUAUUUAGUUA,0.0117 ± 0.0043,0.0038 ± 0.0022
UCCUGGUACAGCUUGAUAGUAUUUAGUUA,0.0803 ± 0.011,0.00786 ± 0.0031
UCCUGGAUGUCGAUGCAUAGUAAUUAGUUA,0.0524 ± 0.011,0.00499 ± 0.0021
UCCUGCUUCAGCUUGCAUAGUUUUUAGUUA,0.0646 ± 0.011,0.00355 ± 0.0025
UCCUGGAUCUGCUUGCAUAGUAUUUACUUA,0.0527 ± 0.0096,0.00348 ± 0.0027
UCCUGGUACGAGCUUGCAUAGUAUUUAGUUA,0.247 ± 0.045,0.0102 ± 0.0039
UCCUGGAUGUCGUUGCAAAGUAUAUAGUUA,0.0166 ± 0.0054,0.00471 ± 0.0027
UCCUGGAUGUCGUUGCAUGGUAUUUAGUUA,0.0354 ± 0.01,0.00854 ± 0.0034
UCCUGGAUGUGCUUGCAUAGUAUUUUAGUUA,0.101 ± 0.018,0.0102 ± 0.0031
UCCUCCAUCAGCUUGCAUAGUAUUUAGUUA,0.248 ± 0.018,0.00673 ± 0.002
UCCUGGAUGUCCUUGGAUAGUUUUUAGUUA,0.0144 ± 0.0045,0.00344 ± 0.0027
UCCUGGAUGUGCUUGCAUUGUAUAUAGUUA,0.0696 ± 0.012,0.00543 ± 0.0026

Sequence,pre-steady-state target cleavage rate [1],pre-steady-state target cleavage rate [2]
UCCUGGAUGUCGUUGCAAAGUAUUUAGUAA,0.0183 ± 0.0061,0.00357 ± 0.0021
UCCUGGAUGUCGAUGCUUAGUAUUUAGUUA,0.019 ± 0.0053,0.00602 ± 0.0019
UCCUGGUACAGCUUGCAAUGUAUUUAGUUA,0.0755 ± 0.013,0.0121 ± 0.0029
UCCUGGAUGUCGUUGCAUAGUGUUUAGUUA,0.0461 ± 0.01,0.00452 ± 0.0029
UCCUGGAUGAGCUUGCAUAGUAUUGUAGUUA,0.0782 ± 0.024,0.00469 ± 0.003
UCCUGGUACAGCUUGCAAGUAUUUAGUUA,0.113 ± 0.014,0.00636 ± 0.0022
UCCUGGAUGUCGUUGCUUAGUAUAUAGUUA,0.0611 ± 0.014,0.0122 ± 0.0029
UCCUGGUACAGCUUGCAUAUGUAUUUAGUUA,0.00566 ± 0.0049,0.00451 ± 0.0033
UCCUGGAUGUCCUUGCUUAGUAUAUAGUUA,0.0347 ± 0.0085,0.0039 ± 0.0023
UCCUGGAUGUGCUUGAAUAGUAUUUAGUUA,0.127 ± 0.013,0.00936 ± 0.0025
UCCUGGUACACCUUGCAUAGUUUUUAGUUA,0.0288 ± 0.011,0.00381 ± 0.0034
UCCUGGAUGUCGUAGCAUAGUAUUAAGUUA,0.0506 ± 0.013,0.00246 ± 0.0024
UCCUGGUACAGCUUCCAUUGUAUUUAGUUA,0.113 ± 0.039,0.00415 ± 0.0035
UCCUGGAUGAGCUAGGAUAGUAUUUAGUUA,0.131 ± 0.021,0.00494 ± 0.0027
UCCUGCUACUGCUUGCUUAGUAUUUAGUUA,0.202 ± 0.022,0.00589 ± 0.002
UCCUGGAUGACCUUGCAUAGUAUUAAGUUA,0.141 ± 0.022,0.00338 ± 0.0027
UCCUGGAUCUCGUUGCAUAGUAUUUAGUAA,0.114 ± 0.018,0.003 ± 0.0027
UCCUGGAUGUCGAUGCCUAGUAUUUAGUUA,0.0127 ± 0.0028,0.00351 ± 0.0023
UCCUGGAUGUGCUUGCAUAGUUUUUAGUAA,0.0109 ± 0.0049,0.00391 ± 0.0027
UCCUGGUACAGCUUGCAUUGUAUAUAGUUA,0.087 ± 0.018,0.00415 ± 0.0033

Sequence,pre-steady-state target cleavage rate [1],pre-steady-state target cleavage rate [2]
UCCUGCUACGAGCUUGCAUAGUAUUUAGUUA,0.217 ± 0.026,0.00594 ± 0.0032
UCCUGGAUCAGCUAGCAUAGAAUUUAGUUA,0.0367 ± 0.0066,0.00247 ± 0.0025
UCCUGCUACAGCUUGCAUAGUAUUUUGUUA,0.168 ± 0.025,0.00464 ± 0.0019
UCCUGGAUGUCCUUGCAUCGUAUUUAGUUA,0.0423 ± 0.015,0.00482 ± 0.0021
UCCUGGAACAGCUUGCAUUGUAUAUAGUUA,0.149 ± 0.017,0.00496 ± 0.0025
UCCUGGAUGUCCUUCAUAGUAUUUAGUUA,0.0147 ± 0.004,0.00296 ± 0.0021
UCCUCCUUCAGCUUGCAUAGUAUUUAGUAA,0.228 ± 0.021,0.00401 ± 0.0018
UCCUGGAUCUGCUUGCUUAGUAUUUAGUUA,0.238 ± 0.017,0.00748 ± 0.0024
UCCUGGAUGAGCAUGCAUAGUAUUUAGAUA,0.166 ± 0.024,0.00498 ± 0.0025
UCCUGGAUGAGCUUGCAUAGUUUUUUGUUA,0.0139 ± 0.0061,0.00346 ± 0.003
UCCUGGUACAGCUUGCAUAGUGAUUUAGUUA,0.0336 ± 0.01,0.00917 ± 0.0038
UCCUGGUACAGGUAGCAUAGUAUUUAGUUA,0.21 ± 0.021,0.00976 ± 0.0036
UCCUGGAUGUCCUUGCAUAGUAUUCAGUUA,0.0755 ± 0.018,0.00338 ± 0.0028
UCCUGGAUGAGCUUGCUAAGUAUUUAGUUA,0.0294 ± 0.0061,0.00602 ± 0.0023
UCCUGGUACAGCUUGCUAAGUAUUUAGUUA,0.123 ± 0.015,0.00432 ± 0.0026
UCCUGGAUGUCGAAGCAUAGUAUUUAAGUUA,0.064 ± 0.0095,0.00425 ± 0.0022
UCCUGCUACAGCUUGCAUAGUAGUUUAGUUA,0.239 ± 0.032,0.0034 ± 0.0024
UCCUGGAUGUCCUUGCAAAGUAUAUAGUUA,0.0544 ± 0.014,0.00539 ± 0.002
UCCUGGAUGUCGAUGGAUAGUAUUUAGUUA,0.0431 ± 0.0076,0.00383 ± 0.0027
UCCUGGUACAGCUUGCAUAGUAUUUAGUUU [g2:g24:cont:t1U],0.249 ± 0.016,0.0218 ± 0.0053
